The values that follow come from PubChem BioAssay AID1117359 (Southern Research Institute, 2015).

The campaign covered roughly 1,500 compounds. About 460 (31%) were called active.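 The calls were made as follows: active = viability at or below 80% at any tested concentration, marking the compound as toxic; inactive = the rest.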 Only a sample is shown. Entries that show only a call come without a potency. Potency and affinity values are given separately.

The experiment in a line: THP-1 cell cytotoxicity, dose response, cytotoxicity control for Vif-APOBEC3G degradation inhibitor project, THP-1 cells (AID 1117359). The conditions noted are these: THP-1 viability, CellTiter-Glo luminescence, 72 h; series mostly up to 40 µM. On the technique in general: ATP-based viability assays read luminescence as a measure of living cells.
Consider `CC1(OC(=O)CCc2ccccc2)C(=O)C=C2C=C(c3ccsc3)OC=C2C1=O` (stereo unspecified), for which the call was inactive. The result for `CCOC(=O)C1(Cc2ccc(OC)cc2)CCN(C(=O)Cc2cccnc2)CC1` reads “inactive”. On to `CCOc1ccc(-n2c(SCC(=O)Nc3cc(C)on3)nnc2-c2c[nH]c3ccccc23)cc1`, for which the call was inactive. Under `O=C(CC(=O)NN=Cc1ccc2c(c1)CCC2)NN=Cc1ccc2c(c1)CCC2` stands “inactive”; under `COc1cc2ccccc2nn1`, “inactive”. For `C/C(=N\NC(=O)c1ccc(NS(=O)(=O)c2cccs2)cc1)c1ccccc1`, the result was inactive. As for `CCN1CCN(C(=O)C2COc3ccccc3O2)CC1` (stereo unspecified), the compound was classed as inactive. Under `O=C(COC(=O)c1ccc(NS(=O)(=O)c2cccs2)cc1)NCc1ccco1` stands “inactive”. Under `O=C(O)CCc1ccc(-c2cccs2)n1-c1ccc(C(=O)O)cc1` stands “inactive”. Regarding `O=C(c1ccc(=O)oc1)N1CCCc2ccccc21`, the compound was classed as inactive.

`O=C(Cc1ccccn1)c1ccncc1`: the call was inactive. Under `Cc1cc(O)ccc1-c1cnc2ccccc2n1` stands “inactive”. Turning to `Cc1cc(/C=C2\SC(=S)NC2=O)c(C)n1-c1ccc(O)cc1`, the result was inactive. Under `O=C(NCC1CCCO1)c1cc2ccccc2oc1=O` (stereo unspecified) stands “inactive”; under `NS(=O)(=O)c1ccc(CCNC(=O)CCS(=O)(=O)c2ccc(Br)cc2)cc1`, “inactive”. Under `CC(OC(=O)/C=C/c1ccco1)C(=O)NC1CCCCC1` (stereo unspecified) stands “inactive”; under `CC(=O)Nc1ccc(NC(=O)C(C)OC(=O)CCc2c[nH]c3ccccc23)cc1` (stereo unspecified), “inactive”. Under `O=c1ccc2c(-c3ccccc3S(=O)(=O)O)c3ccc(O)c(O)c3oc-2c1O` stands “inactive”; under `CCOc1ccccc1C(O)C1=CC(=O)c2ccccc2C1=O` (stereo unspecified), “inactive”. As for `CCOc1cccc(C(=O)Nc2ccccc2OC(F)F)c1`, the call was inactive. Under `CC(=O)Nc1nnc(SCC(=O)N2CCCc3ccccc32)s1` stands “inactive”; under `O=C(Nc1ccc(F)c(Cl)c1)c1cccnc1`, “inactive”. Under `Clc1ccc2c(c1)nc1n2CCCC1` stands “inactive”; under `FC(F)Oc1ccccc1NC(=S)Nc1cccnc1`, “inactive”.

In the case of `CN(C)c1nc(N)nc(CSc2nc3c(c(=O)n(C)c(=O)n3C)n2Cc2ccccc2F)n1`, the result was inactive.

Take `CCS(=O)(=O)c1ccc2oc(Nc3cccc(OC)c3)nc2c1`: the call was inactive. The result for `CC(C)(C)c1nnc(NC(=O)c2ccc(Cl)nc2)s1` reads “inactive”.

For `CC1CCN(S(=O)(=O)c2ccc(C(=O)NCc3ccc4c(c3)OCO4)cc2)CC1`, the outcome was inactive. Under `CCn1c(C)nc2cc(C(=O)N/N=C/c3ccc(O)c(O)c3O)ccc21` stands “inactive”; under `Cc1cccc(N/N=C/c2ccc(O)c(O)c2O)c1`, “inactive”; under `Cc1cc(C)c2c(c1)[C@@H]1C=CC[C@@H]1[C@H](c1ccc(S(=O)(=O)N3CCOCC3)cc1)N2`, “inactive”.

Regarding `Cc1oc(-c2ccccc2)nc1C(=O)OCC(=O)NCc1ccc(F)cc1`, the outcome was inactive. Under `CCC1(C(N)=O)CC2C=CC1C2` (stereo unspecified) stands “inactive”. The result for `Cc1ccc(NC(=O)CCCCCC2NC(=O)NC2C)cc1` (stereo unspecified) reads “inactive”; that for `O=C(CN1C(=O)c2ccccc2C1=O)NCC(=O)OCC(=O)c1cccc([N+](=O)[O-])c1`, “inactive”. As for `C=C(C)C(=O)Nc1ccc2c(c1)OCCOCCOCCO2`, the outcome was inactive. The result for `CCCCNC(=O)CN1C(=O)CSc2ccc(S(=O)(=O)N3CCOCC3)cc21` reads “inactive”; that for `O=C(O)CCc1ccc(S(=O)(=O)Nc2cc(C(F)(F)F)ccc2N2CCCC2)cc1`, “inactive”. The result for `CCNC(=S)Nc1ccc(N(c2ccccc2)C(C)C)cc1` reads “inactive”; that for `Cc1c(Cl)cccc1NC(=O)CC(Cc1ccccc1)C(=O)O` (stereo unspecified), “inactive”; that for `CCCC(=O)NNC(=O)Nc1ccccc1`, “inactive”.

`CCN(CC)c1ccc(NC(=O)c2c(C)noc2C)cc1`: the result was inactive.

As for `CSc1nc(N2CCOCC2)c2c3c(sc2n1)CCC3`, the result was inactive. As to `Cc1nn(CC(=O)Nc2ccccn2)c(C)c1Br`, the result was inactive. The result for `CC(=O)c1ccc(N2CCN(C(=O)c3ccc4c(c3)OCO4)CC2)cc1` reads “inactive”; that for `CC(C)(CS(=O)(=O)[O-])NC(=O)CC[N+](C)(C)CCO`, “inactive”; that for `CCOc1cc(N2CCOCC2)c(OCC)cc1NC(=O)CSc1ncn[nH]1`, “inactive”. The result for `CCOc1ccc(S(=O)(=O)N2CC(=O)Nc3ccccc32)cc1C#N` reads “inactive”; that for `O=C(N/N=C/C=C/c1ccco1)c1cccs1`, “inactive”; that for `O=C(CSc1nc2cc([N+](=O)[O-])ccc2n1-c1ccccc1)NCc1ccc2c(c1)OCO2`, “inactive”. The result for `COCCCN1C(=O)N(c2ccc(F)cc2)C(=O)C1CC(=O)Nc1ccc(OC)cc1` (stereo unspecified) reads “inactive”; that for `Cc1ccc(S(=O)(=O)OCC(=O)Nc2ccc(C(=O)O)c(O)c2)cc1`, “inactive”. Regarding `CC(C)CCN1CCN(Cc2cccn2-c2cccnc2)CC1CCO` (stereo unspecified), the compound was called inactive. Under `NS(=O)(=O)c1ccc(NC(=O)COC(=O)c2cc(Cl)ccc2[N+](=O)[O-])cc1` stands “inactive”; under `Cc1cc(NC(=O)C2CCCC2)n(-c2nc3ccccc3[nH]2)n1`, “inactive”. Under `CCN(c1ccc(NC(=O)COC(=O)c2ccc([N+](=O)[O-])o2)cc1)C(C)C` stands “inactive”.

On to `CSc1ccc(/C=N/n2c(C3CCCCC3)n[nH]c2=S)cc1`, for which the compound was called inactive.

`NS(=O)(=O)c1ccc(N=Nc2ccc(=O)[nH]c2O)cc1`: the compound was called inactive. For `O=C(O)c1cccc2c1Oc1ccccc1S2(=O)=O`, the call was inactive. Under `CC(C)(C)CN1CCNC(=O)C1CC(=O)NCCc1ccccc1C(F)(F)F` (stereo unspecified) stands “inactive”; under `CCCCC1=CC2=CC(=O)C(C)(OC(=O)C3CCCC3)C(=O)C2=CO1` (stereo unspecified), “inactive”. With `Cc1cccc(OCc2nc(C)cc(=O)[nH]2)c1`, the outcome was inactive. For the compound `OC(c1ccc(Cl)cc1)C(O)c1nc2ccccc2[nH]1` (stereo unspecified), the call was inactive. The result for `COc1ccc(NC(=O)c2cc(-c3ccco3)nc3ccccc23)cc1S(=O)(=O)N1CCOCC1` reads “inactive”; that for `COc1ccc(N(CC(=O)NCc2ccccc2C)S(=O)(=O)c2ccc(C)cc2)cc1OC`, “inactive”.

For `CCc1cccc(CC)c1-n1c(SCC(=O)N2CCCc3ccccc32)nc(O)cc1=O`, the call was inactive. The result for `CCc1ccc(-c2nc(SCC(=O)NC3CCS(=O)(=O)C3)n[nH]2)cc1` (stereo unspecified) reads “inactive”; that for `O=C(CSc1ncnc2ccccc12)Nc1cccc(S(=O)(=O)N2CCOCC2)c1`, “inactive”. Regarding `O=C(CCCCCCC(=O)NCc1ccccc1)NCc1ccccc1`, the call was inactive. Consider `COc1ccccc1NC(=O)CN(Cc1ccco1)C(=O)c1cccs1`, for which the outcome was inactive. Under `CC1(C)Cc2c(cnn2-c2ccccc2)C(NC(=O)CCCN2CCCCC2=O)C1` (stereo unspecified) stands “inactive”.
